Source: PubChem BioAssay (National Center for Advancing Translational Sciences (NCATS))
TDP1 cell CPT: growth inhibition of DT40 Tdp1-/-;hTDP1 cells with camptothecin (screen for TDP1 inhibitors) | 420,000 compounds, 12% hits | AID 686979 | Potency, µM (titrated, usually from 46.2 µM), for inactives: at the highest dose activity change, negative = growth inhibition, actives largely listed as inhibitors | chicken DT40 Tdp1-/-;hTDP1 cells + 20 nM CPT, ATP luminescence, 48 h; also: potency is read from the fitted curve at half-maximal effect; % is scaled to controls: 0 for no effect and ±100 for the full control effect; nearly all actives have a fitted effect of over 55% in size
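Chicken DT40 Tdp1-/- cells complemented with human TDP1, 400 cells/well, exposed to compounds plus 20 nM camptothecin for at least 48 h at 37 C; viability read as ATP content by CellTiter-Glo luminescence.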
HepG2 viability: counter-screen for TGF-b inhibitors: cytotoxicity in HepG2 cells | HepG2 CAGA-GFP viability, ATP luminescence, 18 h | Potency, µM (highest dose often 46.1 µM), for inactives: at the highest dose activity change, negative = cytotoxicity, most hits filed as cytotoxic | 410,000 compounds, 0.76% hits; also: potency is read from the fitted curve at half-maximal effect
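CellTiter-Glo luminescence gave cytotoxicity after 18 hours at 37 degrees C. The cells were HepG2 CAGA-GFP in 1% FBS DMEM, stimulated with 500 pg/mL TGF-beta after compound addition. %Activity was normalised to no-cell wells (complete cell-killing) and DMSO (no toxicity), and curves were fitted and classified.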
TDP1 cell noCPT: qHTS for Inhibitors of human tyrosyl-DNA phosphodiesterase 1 (TDP1): qHTS in cells in absence of CPT; DT40 Tdp1-/- hTDP1 cells, no CPT, ATP luminescence, 48 h; Potency, µM (top dose mostly 46.2 µM), without a hit: at the top dose activity change, negative = growth inhibition, actives largely listed as inhibitors; 420,000 compounds, 15% hits; AID 686978, 2013; also: potency is read from the fitted curve at half-maximal effect; % is scaled to controls: 0 for no effect and ±100 for the full control effect; nearly all actives have a fitted effect of over 55% in size
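Growth kinetics read by CellTiter-Glo luminescence after ≥48 hr at 37 °C. Cells: DT40 Tdp1-/- stably carrying human TDP1, 400 per well, compound exposure in the absence of CPT (DMSO vehicle).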
IL-1B inflam inh: inflammasome signaling inhibition, IL-1 beta readout | THP-1 LPS/ATP IL-1B secretion, AlphaLISA, 16 h; stronger effect = lower value | activity change, % at 57.5 µM | 360,000 compounds, 4.7% hits; in the data active = activity change below about -50%; inconclusive = mostly about -30% to -49%; also: % is scaled to controls: 0 for no effect and ±100 for the full control effect
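Secreted IL-1B measured by AlphaLISA bead assay after 16 h compound exposure of THP-1 cells; compounds (final up to 57.5 uM) added 1 h before LPS (250 ng/mL) and ATP (1.25 mM) stimulation; lower signal means less secretion.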
TDP1 block: TDP1 (human) enzyme inhibition. recombinant TDP1, AlphaScreen DNA substrate cleavage. Potency, µM (titrated, usually from 130 µM), inactives show top-dose activity change, negative = inhibition, actives largely listed as inhibitors. Q9NUW8. 350,000 compounds, 0.28% hits. AID 485290; also: potency is read from the fitted curve at half-maximal effect; % is scaled to controls: 0 for no effect and ±100 for the full control effect; nearly all actives have a fitted effect of over 40% in size
Target sequence (Q9NUW8 whole entry, looked up): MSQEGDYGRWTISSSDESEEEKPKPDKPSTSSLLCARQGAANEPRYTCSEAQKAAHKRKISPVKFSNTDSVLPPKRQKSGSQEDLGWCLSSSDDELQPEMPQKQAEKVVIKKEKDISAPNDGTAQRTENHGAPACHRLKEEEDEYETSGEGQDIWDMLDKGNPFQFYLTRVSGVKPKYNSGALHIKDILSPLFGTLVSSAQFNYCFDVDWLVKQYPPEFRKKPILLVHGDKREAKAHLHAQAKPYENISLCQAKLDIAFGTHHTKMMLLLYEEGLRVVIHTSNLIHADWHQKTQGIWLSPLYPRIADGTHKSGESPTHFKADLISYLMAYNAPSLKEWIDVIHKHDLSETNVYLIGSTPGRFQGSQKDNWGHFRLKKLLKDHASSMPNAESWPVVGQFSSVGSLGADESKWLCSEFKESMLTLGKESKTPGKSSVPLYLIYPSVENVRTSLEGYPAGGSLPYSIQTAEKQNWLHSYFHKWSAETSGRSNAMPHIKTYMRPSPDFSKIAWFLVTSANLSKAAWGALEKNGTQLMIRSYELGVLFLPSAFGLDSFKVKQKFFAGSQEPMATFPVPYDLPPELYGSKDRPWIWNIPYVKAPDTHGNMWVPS
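Recombinant human Tdp1 (E. coli-expressed, 1 nM final) preincubated with compounds 15 min at room temperature, then 5'-biotin/3'-phosphotyrosine-FITC DNA substrate (15 nM final) added for 5 min. AlphaScreen beads (10 ug/ml final) added 10 min; cleavage lowers signal.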
TGFb inhibitor: inhibitors of TGF-b signaling; HepG2 CAGA-GFP TGF-b/SMAD3 reporter, GFP fluorescence, 18 h; TGF-beta stimulated, 500 pg/mL final; Potency, µM (highest dose often 46.1 µM), inactives show at the top dose activity, negative = inhibition, hits mostly inhibitors; 410,000 compounds, 1.2% hits; AID 588855; also: potency is read from the fitted curve at half-maximal effect; % is scaled to controls: 0 for no effect and ±100 for the full control effect; nearly all actives have a fitted effect of over 65% in size
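Inhibition was scored as loss of TGF-beta-induced (500 pg/mL final, 18 hours, 37 degrees C) GFP in HEPG2 cells carrying a CAGA-GFP reporter, in DMEM with 1% FBS. Well GFP was summed per cell; Activity was normalised to unstimulated and stimulated DMSO wells, then concentration-response fitting.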
* = called active by the depositor; ? = inconclusive; . = no result given; [ ] = remark or other dose. Sampled rows, rich in hits. Any-hit rate of the full collection: about 18%. Unless noted, calls follow the shape of the dose curve; as a rule, active = well fitted curve in the direction sought with a large enough effect; inconclusive = small, poorly fitted or top-dose-only effect, or another doubt; inactive = no such curve, though single readings can be large; an effect the other way counts as inactive or inconclusive.

SMILES	TDP1 cell CPT	HepG2 viability	TDP1 cell noCPT	IL-1B inflam inh	TDP1 block	TGFb inhibitor
COc1cccc(CNC(=O)c2ccc3c(=O)n4nc(Nc5ccccc5)sc4nc3c2)c1	8.2µM*	-12%	?	.	8%	6%
COc1ccc(C2C=C3CNS(=O)(=O)C3CC2OC(=O)c2cccs2)cc1 (stereo not drawn)	.	-11%	.	.	15%	?
CC(C)C[C@H]1CNC(=O)C(=O)N1C[C@H]1CCCN1C[C@H](CC(C)C)N1C[C@H](Cc2ccccc2)N(CCc2ccccc2)C(=O)C1=O	21µM*	-1%	29µM*	27	.	0%
COc1ccccc1C1CCN(C(=O)c2ccc(Cl)cc2)CC1	-26%	-2%	-15%	-8	.	0%
Cc1cc(C)cc(NC(=O)c2ccc3c(c2)CCN3S(C)(=O)=O)c1	3%	-18%	2%	-18	.	-2%
C/C(=N\NC(=O)COc1ccc(C(C)(C)C)cc1)c1cc2ccccc2o1	0%	-3%	?	-25	6%	-2%
COCCNc1cnn(-c2ccccc2)c(=O)c1Cl	-5%	1%	0%	29	.	0%
CC(=O)c1cccc(NC(=O)c2c(C)nn(-c3ccc(F)cc3)c2-n2cccc2)c1	.	-3%	.	.	3%	0%
CCCCN(CC)CCCNC(=O)c1ccc2c(c1)NC(=O)CN2C	3%	6%	0%	.	10%	-11%
Cn1cnnc1SCC(=O)N1CCC(Cc2ccccc2)CC1	?	-7%	18µM*	-1	4%	13%
COC(=O)c1cc(=O)n(Cc2ccc(OC)c(OC)c2)c(=Nc2ccc(F)cc2)s1	16µM*	-17%	15µM*	-23	9%	-1%
O=C(Cc1cccc(NC(=O)C2CCCN(C(=O)CCc3ccccc3)C2)c1)Nc1cccc(C(=O)N2CCCCC2)c1 (stereo not drawn)	16µM*	-24%	21µM*	-21	.	-28%
Cc1cccc(CNc2cc(-c3cccc(C#N)c3)ncn2)c1	21µM*	.	4.6µM*	.	-4%	.
CCOC(=O)C1=CC[C@@H](c2ccccc2C(F)(F)F)N(S(=O)(=O)c2ccc(C)cc2)[C@H]1c1ccc(C#N)cc1	15µM*	-5%	13µM*	-8	.	0%
O=C(O)c1cc(N=Nc2c(O)ccc3ccccc23)cc(C(=O)O)c1	-24%	14%	-5%	36	-5%	-3%
CCOC(=O)c1cc(-c2ccccc2)n(CCCC(=O)Nc2cccc(C)c2)c1C	16µM*	-36%	16µM*	.	4%	?
COc1cccc(-c2cncnc2NCc2cccc(C)c2)c1	?	.	23µM*	.	.	.
C=CCNc1ncnc2c1cnn2-c1ccc(OC)cc1	-18%	-32%	13%	-12	4%	-6%
COC(/C=C/Nc1ccc(Cl)cc1)=C(C#N)C#N	11%	-18%	-6%	13	3%	8%
COc1ccc(NC(=O)c2c(C(=O)Nc3ccccc3)sc3nc(C)cc(=O)n23)cc1	-18%	-9%	-7%	.	1%	1%
CCc1ccc(NC(=O)C(=O)NCC2CCCN2S(=O)(=O)c2ccccc2)cc1 (stereo not drawn)	?	0%	21µM*	-11	5%	8%
COCCCN1C(=O)C(CC(=O)NC2CCCCC2)CC(C(=O)N2CCCCCC2)=C1C (stereo not drawn)	18%	.	13%	.	.	.
Cc1nc(Sc2ccc(Cl)cc2)c(C#N)c(C)c1[N+](=O)[O-]	?	-58%	10µM*	.	10%	-64%
